High-throughput results as filed in PubChem BioAssay.
The list is not random: actives were taken first. Their share in the collection is about 21%.
D3 antag – D3 dopamine receptor (human) antagonism. P35462. max response, negative = inhibition, %. 2.5% of 360,000 active. AID 652054. D3R cells, DiscoveRx beta-arrestin luminescence, antagonist mode; stronger effect = lower value; in the data active = max response below about -50%; inconclusive = no clear call, values can overlap the other calls
Target sequence (P35462 whole entry, looked up): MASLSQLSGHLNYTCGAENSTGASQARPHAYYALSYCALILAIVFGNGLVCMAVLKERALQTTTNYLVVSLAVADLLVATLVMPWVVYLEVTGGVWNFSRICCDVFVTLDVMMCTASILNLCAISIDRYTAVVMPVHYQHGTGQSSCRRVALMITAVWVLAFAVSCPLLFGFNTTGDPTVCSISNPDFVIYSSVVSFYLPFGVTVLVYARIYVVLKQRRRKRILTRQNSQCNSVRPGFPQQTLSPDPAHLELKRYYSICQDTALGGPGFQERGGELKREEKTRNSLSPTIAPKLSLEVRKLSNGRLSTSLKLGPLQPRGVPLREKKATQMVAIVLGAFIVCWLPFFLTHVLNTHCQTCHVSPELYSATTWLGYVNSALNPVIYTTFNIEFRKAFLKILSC
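Cells expressing the human receptor were seeded at 1500 cells/well, incubated overnight at 37 degrees C in 5% CO2, then exposed to library compounds with dopamine controls for 90 minutes at 37 degrees C before luminescent detection.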
IL-1B inflam inh – inhibitors of inflammasome signaling (IL-1 beta secretion). THP-1 LPS/ATP IL-1B secretion, AlphaLISA, 16 h; stronger effect = lower value. activity change, % at 57.5 µM. 4.7% of 360,000 active. AID 743279; in the data active = activity change below about -50%; inconclusive = mostly about -30% to -49%
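THP-1 cells pretreated 1 hr with compounds (up to 57.5 uM final), then stimulated with LPS (250 ng/mL final) plus ATP (1.25 mM final); secreted IL-1B measured by AlphaLISA after 16 hr, decreased signal indicating inhibition.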
TDP1 cell noCPT – qHTS for Inhibitors of human tyrosyl-DNA phosphodiesterase 1 (TDP1): qHTS in cells in absence of CPT. DT40 Tdp1-/- hTDP1 cells, no CPT, ATP luminescence, 48 h. Potency, µM (series often up to 46.2 µM), most hits filed as inhibitors. 15% of 420,000 active. AID 686978, 2013; also: nearly all actives have a fitted effect of over 55% in size
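Seeded 400 DT40-hTDP1 cells/well (vehicle DMSO, no 20 nM CPT); pinned compounds; ≥48 hr at 37 °C; CellTiter-Glo luminescence as viability measure.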
DT40 TDP1 CPT – DT40-hTDP1 cell growth loss with CPT. chicken DT40 Tdp1-/-;hTDP1 cells + 20 nM CPT, ATP luminescence, 48 h. Potency, µM (series often up to 46.2 µM), hits mostly inhibitors. 12% of 420,000 active. AID 686979; also: nearly all actives have a fitted effect of over 55% in size
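Chicken DT40 Tdp1-/- cells stably complemented with human TDP1 were seeded at 400 cells/well in medium containing 20 nM camptothecin, exposed to pin-transferred compounds, and grown at 37 °C for at least 48 hr. Viability was read as ATP luminescence.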
ClpP mod – qHTS Assay for Activators of ClpP | ATP-dependent Clp protease proteolytic subunit (Bacillus subtilis (strain 168)), P80244 | purified B. subtilis ClpP, FRET peptide cleavage, 20 min | Potency, µM (top dose mostly 57.5 µM) | 1.9% of 340,000 active; active = well fitted falling curve with a large enough effect; inconclusive = small, poorly fitted or top-dose-only effect; inactive = no such curve, though single readings can be large or run the other way; also: the source files actives as falling curves though it sought activators and does not explain the sign; nearly all actives have a fitted effect of over 65% in size
Target sequence (P80244 whole entry, looked up): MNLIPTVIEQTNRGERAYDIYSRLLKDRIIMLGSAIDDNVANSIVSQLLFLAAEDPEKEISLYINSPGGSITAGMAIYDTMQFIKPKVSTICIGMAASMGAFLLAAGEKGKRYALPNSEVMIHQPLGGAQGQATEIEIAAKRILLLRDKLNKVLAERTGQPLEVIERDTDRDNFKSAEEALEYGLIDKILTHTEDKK
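FRET quenching reversal measured ClpP activation: 10 microg/mL B. subtilis ClpP at pH 8 with the FRET-FV decapeptide, read at 430 nm after 320 nm excitation. The 20-min minus 0-min signal was scaled between DMSO/no-enzyme wells and ADEP (5.8 microM final).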
DRD3 agonist – agonists of human D3 dopamine receptor; D3R DiscoveRx beta-arrestin cells, luminescence, 90 min; max activation, %; 0.58% of 410,000 active; in the data active = max activation above about 30%
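Agonist mode: compounds and dopamine controls were applied to plated cells for 90 min at 37 degrees C after an overnight attachment at 1500 cells/well. Luminescent read-out followed 30 - 60 minutes at room temperature with DiscoveRx detection reagent.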
Large screens that a line does not name were inactive. Unless noted, calls follow the shape of the dose curve; as a rule, active = well fitted inhibition curve with a large enough effect; inconclusive = small, poorly fitted or top-dose-only effect; inactive = flat fitted curve, though single readings scatter.

CC[C@]12c3[nH]c4cc(-c5ccco5)ccc4c3CCN1C(=O)[C@@H](CC(=O)NCCC1=CCCCC1)C[C@@H]2C(=O)N1CCN(C(=O)c2ccco2)CC1	IL-1B inflam inh -63.9, TDP1 cell noCPT 18.4µM, DT40 TDP1 CPT 20.6µM
Cc1cccc(NC(=O)N2CCC(CN3CCOCC3)CC2)c1C	none (no result: D3 antag, IL-1B inflam inh)
COc1ccc(C(NC=O)c2cc(OC)c(OC)cc2Br)cc1OC (centres undefined)	none
CCOc1ccc2nc(NCCNC(=O)c3cc(OC)c(OC)c(OC)c3)c(C#N)cc2c1	TDP1 cell noCPT inconclusive
O=C(N[C@@H]1c2ccccc2C2(CCN(Cc3c(O)ccc4ccccc34)CC2)[C@H]1O)c1ccccc1	none (no result: D3 antag, IL-1B inflam inh, ClpP mod, DRD3 agonist)
CCOC(=O)C1CCCN(C(=O)c2sc(-c3ccccc3)nc2C)CC1 (centres undefined)	TDP1 cell noCPT 14.6µM, DT40 TDP1 CPT inconclusive
O=S(=O)(Nc1ccc(-c2ccc(N3CCCC3)nn2)cc1)c1ccc(Br)cc1	TDP1 cell noCPT inconclusive, DT40 TDP1 CPT inconclusive (no result: D3 antag, IL-1B inflam inh)
COC(=O)C1=C(C)NC(=O)/C1=C\N(C)C	none (no result: ClpP mod)
CC(=O)c1cc(Cl)ccc1OC(=O)c1ccco1	none
COc1ccc(Oc2ncc3nc(-c4cccs4)c(=O)n(Cc4cccs4)c3n2)cc1	none (no result: D3 antag, IL-1B inflam inh, ClpP mod, DRD3 agonist)
CCn1c(SCC(=O)Nc2ccc(OC)cc2)nc2nc3c(cc2c1=O)CCCC3	IL-1B inflam inh -83, TDP1 cell noCPT 23µM, DT40 TDP1 CPT inconclusive (no result: ClpP mod)
CC(=O)SCC(CC(=O)c1ccc(C)cc1)C(=O)O (centres undefined)	none (no result: D3 antag, IL-1B inflam inh, ClpP mod)
CN1CC(=O)N/C1=N\C(=O)Nc1ccc(O)cc1	none
CC(=O)c1ccccc1-c1ccc2c(c1)CC(CNC(=O)c1cc(C)on1)O2 (centres undefined)	TDP1 cell noCPT inconclusive (no result: D3 antag, IL-1B inflam inh, ClpP mod, DRD3 agonist)
COc1ccc(N(Cc2cccs2)C(=O)c2ccc(OCC(C)C)cc2)cc1	TDP1 cell noCPT 21µM, DT40 TDP1 CPT inconclusive (no result: D3 antag, IL-1B inflam inh)
CC(C)C(N)c1csc(Nc2nncc3ccccc23)n1 (centres undefined)	TDP1 cell noCPT 16.4µM, DT40 TDP1 CPT inconclusive
COc1c(Cl)ccc(Cl)c1C(=O)O	none (no result: D3 antag, IL-1B inflam inh, ClpP mod, DRD3 agonist)
O=C(Nc1cc(Sc2nc3ccccc3s2)cc([N+](=O)[O-])c1)c1ccccc1F	TDP1 cell noCPT inconclusive, DT40 TDP1 CPT 21µM
O=[N+]([O-])c1cccnc1N1CCCCC1	none
N#Cc1c(Cl)cccc1N1CCC(C(N)=O)CC1	none
CC(C)[C@H](NC(=O)OC(C)(C)C)c1cc(C(=O)NCCO)c(N)s1	none
CCOc1cccc(CN2CCCC(N3CCc4ccccc4C3)C2)c1O (centres undefined)	D3 antag inconclusive, TDP1 cell noCPT inconclusive (no result: ClpP mod)
O=C(CN(CCO)Cc1ccccc1)N1CCN(S(=O)(=O)c2ccccc2)CC1	none
CCC(=O)N1N=C(c2ccc(C)cc2)CC1c1ccco1 (centres undefined)	IL-1B inflam inh inconclusive, TDP1 cell noCPT 13µM, DT40 TDP1 CPT 21µM
Cc1ccc(Sc2ncccc2C(=O)NCc2cc([N+](=O)[O-])ccc2O)cc1C	TDP1 cell noCPT inconclusive, DT40 TDP1 CPT inconclusive
CC(C)Cc1ccc(-c2cc3nc(NCC4CC4)ccn3n2)cc1	TDP1 cell noCPT inconclusive, DT40 TDP1 CPT 20.6µM
COc1ccc(CCC(=O)O)cc1	none (no result: D3 antag, IL-1B inflam inh, DRD3 agonist)
Cc1ccc(NC(=O)COc2ccc(CCO)cc2-n2nc3ccccc3n2)cc1C	TDP1 cell noCPT 12µM, DT40 TDP1 CPT inconclusive
Cc1ccccc1C(=O)Nc1cc(-c2cc(C(C)(C)C)oc2C)nn1C	IL-1B inflam inh -59.1, TDP1 cell noCPT inconclusive, DT40 TDP1 CPT inconclusive (no result: ClpP mod)
Clc1ccc(Cn2ncc3c(NCc4ccccc4)ncnc32)cc1	TDP1 cell noCPT 4.1µM, DT40 TDP1 CPT 4.6µM
CCOc1ccc(C(=O)Nc2ccc(C(=O)N3CCOCC3)cc2)c(OCC)c1	TDP1 cell noCPT 13µM, DT40 TDP1 CPT inconclusive
Cc1ccc(C)c(NC(=O)C2(C)CCCN2C(=O)C(C)C)c1 (centres undefined)	none
Cc1ccc(C)c(OC(=O)CSc2nnc(-c3ccc4c(c3)OCO4)o2)c1	none (no result: D3 antag, IL-1B inflam inh)
Cc1ccc(-n2nc(C)c3c(C)cc(=O)n(CC(=O)Nc4ccc(Br)cc4F)c32)cc1	none (no result: D3 antag, IL-1B inflam inh)
O=C(NC(c1ccc(F)cc1)c1ccc2ccccc2n1)C1CCN(Cc2ccc(Oc3ccccc3)cc2)CC1 (centres undefined)	D3 antag -89, IL-1B inflam inh -75, TDP1 cell noCPT inconclusive, DT40 TDP1 CPT inconclusive
O=C(CSC1=NS(=O)(=O)c2cc(F)ccc2N1)NCCc1ccccc1	none
CCOC(=O)C1CCN(CCC(=O)Nc2ccc(C)cc2)CC1	DT40 TDP1 CPT inconclusive
Cc1ccc(CCC(=O)Nc2ccc(Cl)cc2Cl)o1	none
CCOCCc1c(O)nc(SCC)[nH]c1=O	none (no result: ClpP mod)
CCC(=O)N1CCc2cc(S(=O)(=O)CCC(=O)NCc3ccc(F)cc3)ccc21	TDP1 cell noCPT 3.3µM, DT40 TDP1 CPT 6.5µM (no result: D3 antag, IL-1B inflam inh)
COc1ccc2cc3cc(C(=O)N4CCN(c5cccc(Cl)c5)CC4)sc3nc2c1	none (no result: D3 antag, IL-1B inflam inh)
CCN(CC)c1ccc(/C=N/N(c2ccccc2)c2ccccc2)c(O)c1	TDP1 cell noCPT inconclusive, DT40 TDP1 CPT inconclusive
Cc1ccc(S(=O)(=O)NCC(c2ccc3c(c2)OCO3)N2CCOCC2)cc1 (centres undefined)	TDP1 cell noCPT inconclusive, ClpP mod 28µM
Nc1c(C(=O)N/N=C/c2cccnc2)oc2nc(-c3ccccc3)cc(-c3ccco3)c12	TDP1 cell noCPT 15µM, DT40 TDP1 CPT inconclusive (no result: IL-1B inflam inh, ClpP mod)
COc1ccc(-c2csc(N(CCCN(C)C)C(=O)c3ccc(F)cc3)n2)cc1	TDP1 cell noCPT inconclusive
Cc1ccc(S(=O)(=O)N2CCN(c3nc(-c4cncn4C)nc4ccccc34)CC2)cc1	TDP1 cell noCPT inconclusive, DT40 TDP1 CPT 20µM, ClpP mod 32µM (no result: D3 antag, IL-1B inflam inh, DRD3 agonist)
CN1CC[C@@H]2C(=O)N3CCc4ccc(-c5ccc6c(c5)OCO6)cc4[C@@H]3C[C@@H]21	TDP1 cell noCPT inconclusive, DT40 TDP1 CPT 18µM
CC(C)Cn1cnc2c1c(=O)n(C)c(=O)n2C	none
COCCC1CCCCN1C(=O)c1cc(COc2cccc(C(C)=O)c2)on1 (centres undefined)	TDP1 cell noCPT 26µM, DT40 TDP1 CPT 23µM
